In PubChem BioAssay (NCI):
Where “and” joins values, the source holds several entries; their conditions need not be identical. Equal values may be shown once. This is part of a sample that, as a whole, favours compounds with a hit. Of some 83,000 tested, about 20% had one in any assay.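 Plates (96-well) were seeded with cells, treated with compound at one concentration, and incubated for 48 hours before percent growth was determined.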 Calls of active or inactive are those of the source. Rule for the calls: active = growth percent below 10; inactive = the rest.

What was measured:
Experiment in all cases: NCI-60 one-dose screen, 48 h (100 = growth as untreated, 0 = no growth, -100 = all killed)
Conditions in all cases: 10 µM unless noted
[1] = test system: SK-MEL-2 melanoma
[2] = test system: EKVX NSCLC
[3] = test system: SN12C renal
[4] = test system: UO-31 renal
[5] = test system: TK-10 renal
[6] = test system: ACHN renal
[7] = test system: CAKI-1 renal
[8] = test system: A498 renal
[9] = test system: CCRF-CEM leukemia
[10] = test system: MOLT-4 leukemia
[11] = test system: SR leukemia
[12] = test system: RPMI-8226 leukemia
[13] = test system: OVCAR-8 ovarian
[14] = test system: OVCAR-5 ovarian
[15] = test system: OVCAR-4 ovarian
[16] = test system: SK-OV-3 ovarian
[17] = test system: IGROV1 ovarian
[18] = test system: OVCAR-3 ovarian
[19] = test system: HS 578T breast
[20] = test system: NCI/ADR-RES ovarian

Row | SMILES | growth [1] | growth [2] | growth [3] | growth [4] | growth [5] | growth [6] | growth [7] | growth [8] | growth [9] | growth [10] | growth [11] | growth [12] | growth [13] | growth [14] | growth [15] | growth [16] | growth [17] | growth [18] | growth [19] | growth [20]
1 | CCN(CC)CCOc1ccc2c(c1)C(=O)c1cc(OCCN(CC)CC)ccc1-2 | 114% (inactive) and 95.4% (inactive) | 90.5% (inactive) and 59% (inactive) | 73.2% (inactive) and 61.6% (inactive) | 59.6% (inactive) and 4.32% (active) | 75.8% (inactive) and 78.1% (inactive) | 46.7% (inactive) | 85.7% (inactive) | 73.9% (inactive) and 90.8% (inactive) | 55.1% (inactive) | 50.5% (inactive) and -16.2% (active) | 93% (inactive) | 67.1% (inactive) and 7.54% (active) | 46.5% (inactive) and 59.3% (inactive) | 108% (inactive) | 60.7% (inactive) and 40.7% (inactive) | 90% (inactive) and 87.6% (inactive) | 78.3% (inactive) | 96.1% (inactive) and 70.5% (inactive) | 97.8% (inactive) and 91.7% (inactive) | 69.7% (inactive) and 70.8% (inactive)
2 | O=[N+]([O-])c1ccc(N/N=C\c2cc(Br)ccc2O)nc1 | 39.7% (inactive) | 81% (inactive) and 46.4% (inactive) | 22.3% (inactive) and 20.3% (inactive) | -6.22% (active) and -11.8% (active) | 22.1% (inactive) and 37.9% (inactive) | 4.98% (active) and 10.6% (inactive) | 0.337% (active) and 2.29% (active) | 69.5% (inactive) | 17.5% (inactive) and -4.06% (active) | 12% (inactive) and -9.48% (active) | 20.2% (inactive) and 3.08% (active) | 32.5% (inactive) and -9.9% (active) | 11.9% (inactive) and 3.96% (active) | 52% (inactive) and 54.4% (inactive) | 20.3% (inactive) and 7.71% (active) | 27.1% (inactive) and 27.7% (inactive) | 13.5% (inactive) and 8.02% (active) | 11.2% (inactive) and 24.5% (inactive) | – | 5.25% (active) and 6.08% (active)
3 | CCCCCCCCCCCCCCCCOc1ccc(C)cc1 | 115% (inactive) | 99.7% (inactive) | 104% (inactive) | 81.5% (inactive) | 109% (inactive) | 104% (inactive) | 105% (inactive) | 92.3% (inactive) | 127% (inactive) | 103% (inactive) | 97.9% (inactive) | 118% (inactive) | 106% (inactive) | 99.9% (inactive) | 99.8% (inactive) | 108% (inactive) | 127% (inactive) | 108% (inactive) | – | 103% (inactive)
4 | O=[N+]([O-])c1ccc2nc3c4ccccc4c4ccccc4c3nc2c1 | 97.6% (inactive) | 81.8% (inactive) | 81.9% (inactive) | 75.3% (inactive) | 67.8% (inactive) | 57.3% (inactive) | 77.9% (inactive) | -39.8% (active) | 63.1% (inactive) | 89.7% (inactive) | 56.6% (inactive) | 59.4% (inactive) | 65.9% (inactive) | 91.7% (inactive) | 8.96% (active) | 100% (inactive) | 58.8% (inactive) | 72.9% (inactive) | 79.9% (inactive) | 58.9% (inactive)
5 | COc1cc(/C=N/Nc2nc3c([nH]2)c(=O)n(C)c(=O)n3C)ccc1O | 98.2% (inactive) and 108% (inactive) | 103% (inactive) and 119% (inactive) | 97.4% (inactive) and 98.2% (inactive) | 86.7% (inactive) and 86.2% (inactive) | 95.7% (inactive) and 93.1% (inactive) | 109% (inactive) | 99.3% (inactive) and 118% (inactive) | 82.3% (inactive) and 77.6% (inactive) | 89.2% (inactive) and 104% (inactive) | 87.9% (inactive) and 97.5% (inactive) | 89% (inactive) and 85.3% (inactive) | 98.3% (inactive) and 103% (inactive) | 103% (inactive) and 108% (inactive) | 107% (inactive) and 111% (inactive) | 108% (inactive) | 104% (inactive) and 109% (inactive) | 110% (inactive) and 124% (inactive) | 122% (inactive) and 110% (inactive) | 118% (inactive) and 103% (inactive) | 109% (inactive) and 111% (inactive)
6 | CC[N+](CC)(CC(=O)Nc1c(C)cccc1C)Cc1ccccc1 | 107% (inactive) and 119% (inactive) | 106% (inactive) and 100% (inactive) | 85.9% (inactive) and 100% (inactive) | 92.6% (inactive) and 71.6% (inactive) | 144% (inactive) and 90.9% (inactive) | 98.5% (inactive) and 101% (inactive) | 108% (inactive) and 91.9% (inactive) | 106% (inactive) and 107% (inactive) | 2.65% (active) | 99.8% (inactive) and 98.6% (inactive) | 92.4% (inactive) | 74% (inactive) and 113% (inactive) | 95.2% (inactive) and 105% (inactive) | 119% (inactive) and 99.1% (inactive) | 80.4% (inactive) and 105% (inactive) | – | 85.4% (inactive) and 94.5% (inactive) | 104% (inactive) and 109% (inactive) | 109% (inactive) | 90.3% (inactive) and 102% (inactive)
7 | CN(C)c1ccc(C(=C2C=CC(=[N+](C)C)C=C2)c2ccccc2Cl)cc1 | -57.7% (active) and -52.4% (active) | 15.9% (inactive) and -34.1% (active) | -42% (active) and -50.3% (active) | -28.9% (active) and -12.3% (active) | -30.6% (active) and -72.4% (active) | 1.56% (active) and -64% (active) | -16.7% (active) | -64% (active) and -87.1% (active) | -35.3% (active) and 5.73% (active) | -26.3% (active) and 5.09% (active) | – | -22.6% (active) | -77.5% (active) and -77.8% (active) | -27.8% (active) and -93.8% (active) | 4.46% (active) and -27% (active) | -38.7% (active) and -32.4% (active) | -81.1% (active) and -67.1% (active) | -88.9% (active) and -91.4% (active) | -37.3% (active) and -21.2% (active) | 23.2% (inactive) and 9.87% (active)
8 | CCOc1ccc(Nc2c3ccccc3nc3ccccc23)cc1 | 104% (inactive) and 34% (inactive) and 72.1% (inactive) | 42.8% (inactive) and 42.1% (inactive) | 81.8% (inactive) and 20.6% (inactive) and 27.6% (inactive) | 62.8% (inactive) and 0.768% (active) and 1.99% (active) | 93.3% (inactive) and 35.1% (inactive) and 32.7% (inactive) | 84.9% (inactive) and -30.4% (active) and 6.25% (active) | 91.3% (inactive) and 6.56% (active) and -17% (active) | 73.5% (inactive) and 35.5% (inactive) and 72.8% (inactive) | 99.8% (inactive) and 12.4% (inactive) and 4.91% (active) | 89.9% (inactive) and -2.2% (active) and -10.9% (active) | – | 81.3% (inactive) and 18% (inactive) and -19.7% (active) | 83.6% (inactive) and 22.9% (inactive) and 36.9% (inactive) | 90.8% (inactive) and 29.4% (inactive) and 47.8% (inactive) | 90.9% (inactive) and 36.4% (inactive) and 37.9% (inactive) | 96.6% (inactive) and 30.7% (inactive) and 40.5% (inactive) | 92.1% (inactive) and 20.4% (inactive) and 16.5% (inactive) | 96.5% (inactive) and 17.9% (inactive) and 35.1% (inactive) | 88.5% (inactive) and 60.2% (inactive) and 61.7% (inactive) | 82.8% (inactive) and 22.6% (inactive) and 16.8% (inactive)
